Shn3 inh set2: Schnurri-3 reporter inhibition in Clone20 osteoblasts; Clone20 osteoblast Shn3 3'UTR firefly luciferase, 24 h; inhibition, % at 12.5 µM; 360,000 tested, 0.52% active; AID 588674;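 active means mean inhibition of at least 75% with every replicate also reaching 75%; inconclusive means mean inhibition at least 75% but some replicate below; inactive means mean inhibition below 75%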;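 further: 0% = median of neutral control wells and 100% = pilot-screen positive control compound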
HIF-2a inh: HIF-2a inhibition. 786-0 RCC cells HIF-2a reporter, luciferase luminescence, overnight. inhibition, % at 18.8 µM. 360,000 tested, 0.72% active;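 active means inhibition of the luminescence signal of 40% or more relative to plate controls, in a single-dose primary screen at 18.75 µM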
Peg3 prom inh: reduces Peg3 promoter-driven luciferase expression in HeLa | HeLa PEG-Prom luciferase reporter, luminescence, overnight | inhibition, % at 20 µM | 360,000 tested, 1.7% active | AID 588405;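 active means inhibition of at least 50% at 20 µM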
PAX8 inh HTS: inhibitors of PAX8 transcriptional activity in RMG-I cells. inhibition, % at 12.6 µM. 360,000 tested, 1.2% active. RMG-I TPO-luciferase reporter, SteadyGlo, 24 h. AID 652154;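 active means mean replicate inhibition at least 60% with every replicate also reaching 60%; inconclusive means only one of the two criteria is met; inactive means mean below 60% and not all replicates reaching 60%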;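 further: luciferase light reporting Pax8 driven TPO promoter activity; plate controls were median of neutral control wells for no effect and mitoxantrone controls for full effect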
TRPM1 prom inh: MITF TRPM1 promoter inhibition in SK-MEL-5 cells. SK-MEL-5 TRPM1 promoter luciferase, 24 h. inhibition, % at 12.5 µM. 330,000 tested, 0.83% active;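 active means mean inhibition across replicates of 60% or more, whatever share of single replicates reaches that level; inconclusive means some that reach 60%, reason not given; inactive means mean inhibition across replicates below 60%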
EBV LMP1 NFkB: Epstein-Barr LMP1 NF-kappaB reporter inhibition; LMP1-induced NF-kappaB luciferase reporter cells, luminescence; AID 504558; inhibition, % at 12.5 µM; 350,000 tested, 0.69% active; in the data active means inhibition above about 41%; inconclusive means no clear call, values can overlap the other calls;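 further: 0% = neutral control wells and 100% = reference inhibitor control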
Mdm2 MdmX conf: confirmation of inhibitors of human Mdm2/MdmX interaction, set 2; shares compounds with HIF-2a inh; inhibition, % at 8 µM; 740 tested, 99% active; SaOS-2 split-luciferase Mdm2/MdmX complementation, luminescence;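 active means mean inhibition of the luminescence signal across two replicates at or above 26 percent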
HIF-2a inh conf: HIF-2a inhibition, single concentration confirmation | shares compounds with HIF-2a inh | 786-0 RCC cells, HIF-2a luciferase reporter luminescence, overnight | inhibition, % at 18.8 µM | 1,800 tested, 56% active;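 active means mean inhibition across four replicates of at least 40 percent at the single tested concentration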
HIF-1a counter: counter-screen for HIF-2a inhibitors: HIF-1a inhibition in MiaPaCa-2 cells | shares compounds with HIF-2a inh | MiaPaCa-2 HIF-1a luciferase reporter, desferoxamine, overnight | inhibition, % at 18.8 µM | 1,800 tested, 72% active;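 active means mean inhibition of the reporter signal across four replicates at the single tested dose of 50% or more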
The depositor's hits bear a star; ? = inconclusive; nt = no result given. Sampled rows, rich in hits. Any-hit rate of the full collection: about 2.8%.

SMILES	Shn3 inh set2	HIF-2a inh	Peg3 prom inh	PAX8 inh HTS	TRPM1 prom inh	EBV LMP1 NFkB	HIF-2a inh conf	HIF-1a counter	others
COc1ccc(S(=O)(=O)N2CCCCC2)cc1NC(=O)c1ccc([N+](=O)[O-])o1	34	53*	42	15	85*	-10	9	76*
CN(C)CC(=O)N[C@@H]1CC[C@@H](CC(=O)NCc2ccc(Cl)cc2)O[C@H]1CO	nt	nt	nt	-14	nt	nt	nt	nt
Cc1cccc(CS(=O)(=O)c2ncc(Cl)c(C(=O)Nc3nnc(C(C)C)s3)n2)c1	95*	82*	106*	nt	76*	56*	nt	nt	Mdm2 MdmX conf=103*
OC[C@H]1[C@@H](c2ccc(Br)cc2)[C@@H]2CN(Cc3ccccn3)CCCCN12	nt	nt	nt	6	nt	nt	nt	nt
O=C(CCCOc1ccc(Cl)cc1Cl)NCCc1ccccn1	-28	59*	33	-4	1	29	57*	80*
Cc1nc2cc(-c3cccc(F)c3)nn2c(C)c1CCC(=O)NC(C)CCc1ccco1 (stereo not given)	67	73*	-1	nt	53	24	82*	72*
N#Cc1c(NC(=O)CCCC(=O)O)sc2c1CCCCC2	24	63*	-157	5	31	?	67*	18
C[C@H](O)C#Cc1cnc2c(c1)C(=O)N([C@H](C)CO)C[C@@H](C)[C@H](CN(C)CC1CCCC1)O2	nt	nt	nt	-14	nt	nt	nt	nt
CCCOc1ccc(C(=O)C(CN2CCCC2)c2ccccc2)cc1 (stereo not given)	95*	86*	108*	52	77*	-36	-18	104*
O=S(=O)(N(Cc1ccccc1)[C@H](CO)Cc1ccccc1)N(Cc1ccccc1)[C@H](CO)Cc1ccccc1	14	17	-6	22	10	7	nt	nt
COc1cccc(S(=O)(=O)N[C@H]2CC[C@H](CC(=O)NCc3ccc(Cl)cc3)O[C@H]2CO)c1	nt	nt	nt	7	nt	nt	nt	nt
CCn1c(=O)oc2cc(NC(=O)CCl)ccc21	47	40*	47	45	37	-32	18	84*
CSC1=NC=C(C#N)C2=NC(c3c(Cl)cccc3Cl)NN12 (stereo not given)	-9	65*	-8	nt	nt	nt	1	5
O=C(Nc1ccc([N+](=O)[O-])cc1)Nc1ccc(OC(F)F)c(Cl)c1	88*	42*	99*	83*	76*	68*	-70	100*
O=C1CCCCCN1Sc1ccccc1	1	44*	14	nt	10	-2	31	8
CC(C)C[C@H](NC(=O)c1nc[nH]c1C(=O)N1CCN(C(=O)OC(C)(C)C)CC1)C(=O)OC(C)(C)C	-1	-11	-4	18	nt	31	nt	nt	Mdm2 MdmX conf=99*
CCCNC(=O)Nc1ccc2c(c1)C(=O)N(C)[C@@H]1CC[C@H](CC(=O)NC)O[C@H]1CO2	nt	nt	nt	-7	nt	nt	nt	nt
C[C@@H]1CN([C@@H](C)CO)C(=O)c2cc(NS(=O)(=O)c3ccc(F)cc3)ccc2O[C@@H]1CN(C)S(=O)(=O)c1cccs1	nt	nt	nt	25	nt	nt	nt	nt
Cn1nnnc1Sc1ncnc2scc(-c3ccc(C#N)cc3)c12	80	90*	103*	72*	92*	57*	94*	107*	Mdm2 MdmX conf=103*
Cc1cc(Br)cc(/C=N/NC(=O)c2ccc3c(c2)OCO3)c1O	80	-156	-55	-3	7	21	nt	nt
CC1CCN(CC(CS(=O)(=O)c2ccc([N+](=O)[O-])cc2)N2CCC(C)CC2)CC1 (stereo not given)	-29	93*	108*	14	84*	-2	24	107*	Mdm2 MdmX conf=103*
O=[N+]([O-])c1cccc(-c2nnc(-c3ccccc3)o2)c1	44	-294	-238	-173	-46	-34	nt	nt
CCCNC(=O)C[C@@H]1CC[C@H]2[C@@H](COc3ccc(NC(=O)Nc4c(C)noc4C)cc3C(=O)N2C)O1	nt	nt	nt	-4	nt	nt	nt	nt
